# Results published in PubChem BioAssay AID602400 (Sanford-Burnham Center for Chemical Genomics, 2012).
# A number with no mark means an inactive call. Calls of active or inactive are those of the source. How the calls were made is not given here.
# Assay: Bfl-1 counter-screen inhibitors, SAR follow-up, counter-screen for UBC13 polyubiquitination inhibitor project, biochemical, set 4 (AID 602400)
# Settings: Bfl-1 counterscreen for UBC13 inhibitors
row,SMILES,IC50
1,O=C(C1CCN(c2ncnc3c2nc2n3CCCCC2)CC1)N1CCC(Cc2ccccc2)CC1,> 100 µM
2,O=C(NCc1cccc(Cl)c1)C1CCCN(c2ncnc3c2nc2n3CCCCC2)C1 (stereo not drawn),> 100 µM
3,O=C(NCC1CCN(Cc2cccc(Cl)c2)CC1)[C@@H]1CCCN(c2ncnc3c2nc2n3CCCCC2)C1,> 100 µM
4,Cc1cccc(N2CCN(CCCNC(=O)C3CCCN(c4ncnc5c4nc4n5CCCCC4)C3)CC2C)c1 (stereo not drawn),> 100 µM
5,Cc1cccc(NC(=O)C2CCCN(c3ncnc4c3nc3n4CCCCC3)C2)c1 (stereo not drawn),> 100 µM
6,O=C(NCc1cccc(Cl)c1)C1CCCN(c2ncnc3c2nc2n3CCCC2)C1 (stereo not drawn),> 100 µM
7,COc1cc(Cl)c(C)cc1NC(=O)C1CCN(c2ncnc3c2nc2n3CCCCC2)CC1,> 100 µM
8,O=C(NCC1CCN(Cc2ccc(Cl)cc2)CC1)C1CCCN(c2ncnc3c2nc2n3CCCCC2)C1 (stereo not drawn),> 100 µM
9,O=C(NCC1CCN(Cc2cccc(Cl)c2)CC1)C1CCCN(c2ncnc3c2nc2n3CCCC2)C1 (stereo not drawn),> 100 µM
10,O=C(C1CCN(c2ncnc3c2nc2n3CCCCC2)CC1)N1CCN(Cc2ccccc2)CC1,> 100 µM
11,COc1ccc(Cl)cc1NC(=O)C1CCN(c2ncnc3c2nc2n3CCCCC2)CC1,> 100 µM
12,Cc1ccc(C)c(CN2CCC(CNC(=O)C3CCCN(c4ncnc5c4nc4n5CCCCC4)C3)CC2)c1 (stereo not drawn),> 100 µM
13,O=C(NCCCN1CCN(c2ccc(F)cc2)CC1)C1CCCN(c2ncnc3c2nc2n3CCCCC2)C1 (stereo not drawn),> 100 µM
14,Cc1cc(Cl)ccc1NC(=O)C1CCN(c2ncnc3c2nc2n3CCCCC2)CC1,> 100 µM
15,Cc1ccc(NC(=O)C2CCN(c3ncnc4c3nc3n4CCCCC3)CC2)cc1C,> 100 µM
16,O=C(C1CCN(c2ncnc3c2nc2n3CCCCC2)CC1)N1CCN(c2ccccc2)CC1,> 100 µM
17,Cc1ccc(NC(=O)C2CCN(c3ncnc4c3nc3n4CCCC3)CC2)cc1F,> 100 µM
18,O=C(Nc1ccc(F)c(Cl)c1)C1CCN(c2ncnc3c2nc2n3CCCCC2)CC1,> 100 µM
19,Cc1cc(C)cc(NC(=O)C2CCN(c3ncnc4c3nc3n4CCCCC3)CC2)c1,72.9 µM (active)

row,SMILES,IC50
1,Cc1cc(C)cc(NC(=O)C2CCN(c3ncnc4c3nc3n4CCCC3)CC2)c1,23.9 µM (active)
2,O=C(NCC1CCN(Cc2ccc(F)cc2)CC1)C1CCCN(c2ncnc3c2nc2n3CCCCC2)C1 (stereo not drawn),> 100 µM
3,O=C(NCc1ccc(Cl)c(Cl)c1)C1CCN(c2ncnc3c2nc2n3CCCC2)CC1,> 100 µM
4,COc1cc(OC)c(NC(=O)C2CCN(c3ncnc4c3nc3n4CCCCC3)CC2)cc1Cl,> 100 µM
5,Cc1ccc(NC(=O)C2CCN(c3ncnc4c3nc3n4CCCC3)CC2)cc1Br,14.7 µM (active)
6,Cc1cccc(NC(=O)C2CCN(c3ncnc4c3nc3n4CCCCC3)CC2)c1C,> 100 µM
7,Cc1ccccc1CN1CCC(CNC(=O)C2CCCN(c3ncnc4c3nc3n4CCCCC3)C2)CC1 (stereo not drawn),> 100 µM
8,O=C(NCC1CCN(Cc2cccc(Cl)c2)CC1)[C@H]1CCCN(c2ncnc3c2nc2n3CCCC2)C1,> 100 µM
9,O=C(C1CCN(c2ncnc3c2nc2n3CCCCC2)CC1)N1CCN(c2ncccn2)CC1,> 100 µM
10,CC1CCCC(C)N1CCCNC(=O)C1CCCN(c2ncnc3c2nc2n3CCCCC2)C1 (stereo not drawn),> 100 µM
11,O=C(NCc1cccc(Cl)c1)C1CCN(c2ncnc3c2nc2n3CCCCC2)CC1,> 100 µM
12,O=C(NCC1CCN(Cc2cccc(Cl)c2)CC1)[C@@H]1CCCN(c2ncnc3c2nc2n3CCCC2)C1,> 100 µM
13,Cc1cc(C)cc(NC(=O)C2CCCN(c3ncnc4c3nc3n4CCCC3)C2)c1 (stereo not drawn),> 100 µM
14,Cc1ccc(NC(=O)C2CCN(c3ncnc4c3nc3n4CCCCC3)CC2)c(Cl)c1,> 100 µM
15,Cc1ccc(NC(=O)C2CCN(c3ncnc4c3nc3n4CCCCC3)CC2)cc1F,> 100 µM
16,Cc1ccc(NC(=O)C2CCCN(c3ncnc4c3nc3n4CCCC3)C2)cc1C (stereo not drawn),> 100 µM
17,Cc1cccc(NC(=O)C2CCCN(c3ncnc4c3nc3n4CCCC3)C2)c1 (stereo not drawn),> 100 µM
18,O=C(NCCCN1CCCCC1)C1CCN(c2ncnc3c2nc2n3CCCCC2)CC1,> 100 µM
19,Cc1cc(C)cc(NC(=O)C2CCCN(c3ncnc4c3nc3n4CCCCC3)C2)c1 (stereo not drawn),> 100 µM
